From PubChem BioAssay
A selection: hits, their analogues and other compounds. The true share with any hit is near 3.5%.
GPR151 activ – activators of human GPR151, primary screen, cell-based, PathHunter beta-arrestin, luminescence. AID 1508602, 2020. activation, % at 11.2 µM. G-protein coupled receptor 151 (Homo sapiens), Q8TDV0. actives 1% (n = 650,000). PathHunter beta-arrestin GPR151 cells; in the data active = activation above about 4.9%;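 note: 0% = median of compound wells and 100% = cells with positive control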
TEAD-YAP inh – TEAD-YAP interaction inhibition, primary screen, TEAD-YAP interaction inhibitor project, luminescence, HEK-TIYL cells. TEAD-Gal4/YAP UAS-luciferase luminescence. inhibition, % at 9.12 µM. actives 1.4% (n = 640,000). AID 1259422, 2018; in the data active = inhibition above about 32%;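 note: 0% = median of test compound wells and 100% = reference inhibitor wells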
FBW7 act – FBW7 E3 ligase activators, primary screen, biochemical, AlphaScreen, human; F-box/WD repeat-containing protein 7 (Homo sapiens), Q969H0; AlphaScreen FBW7–phospho-cyclin E peptide binding, activator screen; normalized activity (activation), % at 26.1 µM; actives 0.13% (n = 650,000); AID 1259310, 2017; in the data active = normalized activity above about 1.9%;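 note: purified mutant Fbw7 with reduced substrate affinity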
MITF inh – MITF inhibitors, primary screen, biochemical, AlphaScreen, human; inhibition, % at 2.6 µM; actives 0.91% (n = 650,000); AlphaScreen MITF homodimerization, bead proximity signal; Microphthalmia-associated transcription factor (Homo sapiens), O75030; in the data active = inhibition above about 50%;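 note: 0% = vehicle wells with protein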
Target sequence (O75030 whole entry, looked up): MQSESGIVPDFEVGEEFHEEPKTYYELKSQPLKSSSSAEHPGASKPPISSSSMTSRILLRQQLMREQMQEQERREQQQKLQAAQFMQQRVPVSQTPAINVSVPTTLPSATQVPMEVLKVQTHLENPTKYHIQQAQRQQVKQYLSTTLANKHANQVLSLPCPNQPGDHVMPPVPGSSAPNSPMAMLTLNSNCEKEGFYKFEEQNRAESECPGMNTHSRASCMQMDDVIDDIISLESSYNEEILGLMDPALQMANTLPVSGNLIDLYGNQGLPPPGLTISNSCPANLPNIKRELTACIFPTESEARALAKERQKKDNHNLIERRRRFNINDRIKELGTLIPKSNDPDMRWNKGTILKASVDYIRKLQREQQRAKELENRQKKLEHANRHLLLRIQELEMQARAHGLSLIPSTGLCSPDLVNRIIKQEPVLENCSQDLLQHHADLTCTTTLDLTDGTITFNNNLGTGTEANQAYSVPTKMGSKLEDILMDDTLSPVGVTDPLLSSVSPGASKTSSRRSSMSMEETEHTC
MITF confirm – MITF inhibitors, retest of hits, confirmation, biochemical, AlphaScreen, triplicate. shares compounds with MITF inh. AlphaScreen MITF homodimerization, biotin/His-MITF beads. inhibition, % at 2.6 µM. actives 16% (n = 4,700). AID 1259372, 2018;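 active = inhibition above a cutoff derived from the DMSO control wells, cut at about 28% in these data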;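 note: 0% = MITF dimer wells with DMSO only; inhibitors lower the bead chemiluminescence by keeping MITF from dimerizing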
AlphaScreen intf2 – AlphaScreen optical interference compounds, counter-screen for MITF inhibitor project, biochemical, triplicate. shares compounds with MITF inh. LysRS AlphaScreen counterscreen, signal interference. inhibition, % at 2.6 µM. actives 7.6% (n = 4,700);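 active = inhibition above a cutoff derived from the DMSO control wells, cut at about 30% in these data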
* = called active by the depositor; . = no result shown.

SMILES	GPR151 activ	TEAD-YAP inh	FBW7 act	MITF inh	MITF confirm	AlphaScreen intf2
CCN(C(=O)CN1CCN(C)CC1)c1cccc2ccccc12	0	2	0	85*	-4	-4
CCOc1ccc(CN2CCN(C3CCC(C)CC3)CC2)cc1 (centres undefined)	0	3	0	71*	3	9
COCCCNc1ncnc2sc(C)c(C)c12	1	-6	0	68*	-3	3
CN(Cc1cccs1)c1ccc(S(=O)(=O)N2CCCC2)cn1	4	7	0	-3	.	.
CCC(Sc1nc2ccccc2c2nc(-c3ccccc3)nn12)C(=O)N1CCOCC1 (centres undefined)	0	12	1	18	.	.
CSc1cc(C)c2c(c1)COC1(CCN(C(=O)CC(C)CC(=O)O)CC1)O2 (centres undefined)	2	4	0	-7	.	.
CCC(=O)c1cnc(NC(N)=S)[nH]c1=O	-1	6	0	2	.	.
O=C(CCCn1c2ccccc2c2cn[nH]c(=O)c21)NCCN1CCOCC1	0	-1	0	3	.	.
Cc1ccc2c(CC(=O)Nc3sc4c(c3C(N)=O)CCCC4)coc2c1	-1	-5	0	-8	.	.
CCS(=O)(=O)N1CCc2ccc(NS(=O)(=O)Cc3ccccc3F)cc2C1	0	17	1	75*	-3	4
C=CCc1cccc(C)c1OCCCN1CCN(C)CC1	-2	0	0	43	.	.
CCOc1cccc(OCCN2CCNCC2)c1	-1	-2	0	75*	9	-13
CS(=O)(=O)N1CCN(c2ccc([N+](=O)[O-])c(N3CCN(Cc4ccccc4)CC3)c2)CC1	0	10	0	83*	-5	-3
O=C(NC1CCCC1)C(c1ccccc1)N(C(=O)Cc1cccs1)C1CC1 (centres undefined)	1	1	0	-5	.	.
CCOC(=O)c1ccc(S(=O)(=O)NCCN2CCOCC2)cc1	0	4	0	54*	-5	-6
C=CCc1ccccc1OCCCNCCCOC	3	2	0	65*	5	13
Cc1ccc(NC(=O)c2ccc(Nc3nc(-c4ccccc4)c4cc(C)ccc4n3)cc2)cc1	1	-3	0	4	.	.
COc1ccc(/C=N/NC(=O)c2cc(-c3cccn3C)n[nH]2)cc1OC	-1	6	2.1*	78*	-6	17
O=C(CN1CCN(C(=O)c2c(F)cccc2Cl)CC1)c1ccco1	3	-7	0	8	.	.
O=C(NCc1ccccc1)C1CC12CCN(C(=O)CCCc1cccs1)CC2 (centres undefined)	1	-33	0	62*	1	7
COc1ccc(Cl)cc1C(=O)NNC(=O)COc1ccc2c(C)cc(=O)oc2c1	2	-2	0	64*	-10	-3
CCN1CCN(CCCOc2cccc(C(C)C)c2)CC1	-1	7	0	48	.	.
O=C(CCSc1c(Cl)cccc1[N+](=O)[O-])N1CCOCC1	0	-2	0	10	.	.
C=CCc1ccc(OC)c(OCc2ccccc2)c1	-1	3	0	22	.	.
OC(CNc1ccccc1)Cn1ccc2ccccc21 (centres undefined)	1	-6	0	52*	13	25
SMILES	GPR151 activ	TEAD-YAP inh	FBW7 act	MITF inh	MITF confirm	AlphaScreen intf2
c1ccc(-c2ccccc2OCCN2CCNCC2)cc1	0	-5	0	66*	21	10
CCN(CC(=O)Nc1cccc(OC)c1)CC(=O)Nc1ccc(C)cc1Cl	2	8	0	62*	4	18
COc1ccc(NC(=O)CCC(=O)OCC(=O)c2ccc(Cl)c(Cl)c2)cc1	1	13	0	62*	14	16
CC(C)(C)c1ccc(C(=O)NC(=S)Nc2ccc(S(N)(=O)=O)cc2)cc1	0	-5	0	11	.	.
CC1CCN(S(=O)(=O)c2ccc3ncn(CC(=O)Nc4ccccn4)c(=O)c3c2)CC1	1	3	0	11	.	.
CC1CCCC(N2CCN(Cc3cccc(Cl)c3)CC2)C1 (centres undefined)	1	-5	0	67*	1	-6
COc1cc(Nc2nc(NCc3cccnc3)c3ncn(-c4ccccc4)c3n2)cc(OC)c1OC	1	1	0	12	.	.
COc1ccc(CN2CCN(Cc3ccc4c(c3)OCO4)CC2)cc1	0	-3	0	64*	14	13
